This note sets out measurements from the supplement of paper PMC10681739.

Assay [1] addresses T1, ETS1 (UniProt P14921).
T1 sequence: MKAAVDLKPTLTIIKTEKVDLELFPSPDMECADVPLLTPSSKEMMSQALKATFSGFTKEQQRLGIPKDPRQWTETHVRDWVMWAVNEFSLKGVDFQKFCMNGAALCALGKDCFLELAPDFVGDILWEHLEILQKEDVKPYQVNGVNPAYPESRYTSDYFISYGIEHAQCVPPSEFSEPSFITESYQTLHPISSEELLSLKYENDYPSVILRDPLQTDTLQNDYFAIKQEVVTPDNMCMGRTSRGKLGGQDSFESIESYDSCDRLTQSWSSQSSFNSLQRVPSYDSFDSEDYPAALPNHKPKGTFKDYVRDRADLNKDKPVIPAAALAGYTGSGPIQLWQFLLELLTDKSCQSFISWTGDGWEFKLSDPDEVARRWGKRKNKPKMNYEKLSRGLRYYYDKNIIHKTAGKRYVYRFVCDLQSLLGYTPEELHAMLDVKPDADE
Put plainly: ETS1 binding intensity (PBM fluorescence), ETS1 alone (arbitrary fluorescence units); higher = stronger binding. As to conditions: ETS1 concentration 1 nM; RUNX1 concentration 0 nM.

Assay [2] has as its target RUNX1 (UniProt Q01196). The assay is described as follows: RUNX1 binding intensity (PBM fluorescence), RUNX1 alone (arbitrary fluorescence units); higher = stronger binding. As to conditions: RUNX1 concentration 2 nM; ETS1 concentration 0 nM. As to the method:
(§1)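 Cooperative gcPBM on 36-bp genomic probes with neighbouring ETS1 and RUNX1 sites. Recombinant human RUNX1 (2 nM) was incubated alone or with ETS1 (25 nM) and detected with anti-RUNX1 antibody plus Alexa488 secondary. Values are medians over 4 replicate spots; the RUNX1+ETS1 data were normalised to the RUNX1-only data. The probes sit in constant array flanks that are not printed.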

In assay [3] the target is T1, ETS1. Put plainly: ETS1 binding intensity (PBM fluorescence) in presence of RUNX1, normalised to ETS1-only experiment (arbitrary fluorescence units); higher = stronger binding. As to conditions: ETS1 concentration 1 nM; RUNX1 concentration 25 nM.
For assay [4], the target named is RUNX1 (UniProt Q01196). The assay is described as follows: RUNX1 binding intensity (PBM fluorescence) in presence of ETS1, normalised to RUNX1-only experiment (arbitrary fluorescence units); higher = stronger binding. As to conditions: RUNX1 concentration 2 nM; ETS1 concentration 25 nM. On the procedure: as §1
RUNX1, sequence (Q01196 whole entry): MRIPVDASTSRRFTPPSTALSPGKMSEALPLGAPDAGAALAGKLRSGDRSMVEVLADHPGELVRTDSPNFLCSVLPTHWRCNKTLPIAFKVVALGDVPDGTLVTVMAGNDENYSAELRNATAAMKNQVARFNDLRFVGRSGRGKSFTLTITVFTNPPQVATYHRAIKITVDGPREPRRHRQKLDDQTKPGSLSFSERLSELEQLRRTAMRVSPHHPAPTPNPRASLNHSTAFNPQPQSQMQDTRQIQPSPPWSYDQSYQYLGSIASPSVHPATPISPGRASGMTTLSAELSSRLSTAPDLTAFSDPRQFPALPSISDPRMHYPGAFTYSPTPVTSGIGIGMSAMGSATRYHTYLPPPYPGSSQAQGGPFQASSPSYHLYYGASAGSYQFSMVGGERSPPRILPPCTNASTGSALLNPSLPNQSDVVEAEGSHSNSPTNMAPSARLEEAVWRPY
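Wherever RUNX1 binding intensity (PBM fluorescence) in presence of ETS1, normalised to RUNX1-only experiment is given: Full-length recombinant human ETS1 or RUNX1 bound to double-stranded 36-bp genomic probes on microarrays, detected by protein-specific primary antibody and Alexa488 secondary, spot fluorescence as median of four replicate spots.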
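Wherever RUNX1 binding intensity (PBM fluorescence), RUNX1 alone is given: Full-length recombinant human RUNX1 bound to double-stranded 36-bp genomic probes on a high-density microarray, scored as Alexa488 fluorescence per spot via anti-RUNX1 antibody, median of four replicate spots.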

Consider AGTTGTGTTTTAGGATGTGGTCAAAGCCCAACAGAG, for which the ETS1 binding intensity came to 581 in the assay with ETS1 [1] and 2150 with ETS1 [3]. The results for the RUNX1 binding intensity with RUNX1 [2] and with RUNX1 [4] were 910 and 1090, respectively.

Consider CGGCTGGCAGGAAGTGGCCACTTGAACCGCAGATGC, for which the ETS1 binding intensity with ETS1 [1] was 4480; with ETS1 [3] it was 23300. In addition, the RUNX1 binding intensity in the assay with RUNX1 [2] turned out to be 1190; in the assay with RUNX1 [4], 3880.

Consider GACAGAGGAAACTAGGTGTGACAACCACAAACAGCT, for which the ETS1 binding intensity with ETS1 [1] was determined as 432; with ETS1 [3] it was 651. The RUNX1 binding intensity amounted to 882 with RUNX1 [2] and 785 in the assay with RUNX1 [4].

Take CCTCGGTTCGGAAACGGCGAAAGCAAACCGCAAGGA: the ETS1 binding intensity in the assay with ETS1 [1] was 478; with ETS1 [3], 3890. For the same sequence, the figures for the RUNX1 binding intensity in the assay with RUNX1 [2] and with RUNX1 [4] were 2260 and 3120, respectively.

On to AGGGAGCCCTCCATTTCCTGCCCACATTTGTCACCT, for which the ETS1 binding intensity in the assay with ETS1 [1] came out at 2360; with ETS1 [3], 2060. The RUNX1 binding intensity with RUNX1 [2] amounted to 1240; with RUNX1 [4], 2260.

Take CGGGGCTTCCGGCGCGCTGCCTTGTGGGCACGGTAG: the ETS1 binding intensity with ETS1 [1] was 591; with ETS1 [3], 611. Also, the results for the RUNX1 binding intensity with RUNX1 [2] and with RUNX1 [4] were 711 and 1390, respectively.

With ACCTTCGCCGGATGCTGTGGCTGAAACCACAGCATT, the values for the ETS1 binding intensity with ETS1 [1] and in the assay with ETS1 [3] were 2480 and 13300, respectively. Also, the results for the RUNX1 binding intensity with RUNX1 [2] and in the assay with RUNX1 [4] were 994 and 1980, respectively.

Turning to GACTGGTTTCCTGGTTTTGATGTGGTTTAGAGAAAA, the values for the ETS1 binding intensity in the assay with ETS1 [1] and in the assay with ETS1 [3] were 504 and 630, respectively. For the same sequence, the RUNX1 binding intensity in the assay with RUNX1 [2] was determined as 1080; in the assay with RUNX1 [4] it was 2170.

For AGTGGCAGTGCAGGAAGTGGTTTGTCTGGTACAATC, the ETS1 binding intensity in the assay with ETS1 [1] stood at 3750; in the assay with ETS1 [3], 6800. Also, the RUNX1 binding intensity stood at 788 with RUNX1 [2] and 1590 with RUNX1 [4].

With TGGCAGCCACATCCTGCCTGTGGCTAGGTCAACCCA, the ETS1 binding intensity with ETS1 [1] came to 1220; with ETS1 [3] it was 1290. The figures for the RUNX1 binding intensity with RUNX1 [2] and with RUNX1 [4] were 794 and 3730, respectively.

With GGGCAGGCCGGATGTGGGAGACCACAAAGCCCAAGG, the ETS1 binding intensity is 5360 in the assay with ETS1 [1] and 27500 with ETS1 [3]. Also, the values for the RUNX1 binding intensity with RUNX1 [2] and with RUNX1 [4] were 820 and 9010, respectively.

For the sequence TGTTTTCGCTCTTCCTGGCCTTGCGGGCAGCCAGGA, the ETS1 binding intensity turned out to be 390 with ETS1 [1] and 783 with ETS1 [3]. For the same sequence, the values for the RUNX1 binding intensity in the assay with RUNX1 [2] and in the assay with RUNX1 [4] were 1060 and 1510, respectively.

Consider AAAGTTGTATAGTGAGGATGTGGTCAAGAACTCACC, for which the values for the ETS1 binding intensity with ETS1 [1] and with ETS1 [3] were 577 and 4380, respectively. The values for the RUNX1 binding intensity with RUNX1 [2] and in the assay with RUNX1 [4] were 1010 and 1180, respectively.

In the case of CTAGGCCACCGGAAGTCTCCGCAGTGGTTTTGCAAA, the ETS1 binding intensity with ETS1 [1] stood at 14900; in the assay with ETS1 [3], 25800. Besides, the RUNX1 binding intensity in the assay with RUNX1 [2] was 762; in the assay with RUNX1 [4], 1610.
